# In PubChem BioAssay:
# The source made the active and inactive calls.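 The calls were made as follows, unless noted: active = compounds killing one labelled cell type while sparing the other, by normalised counts and ratio limits, not self-fluorescent; inactive = the rest.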
# Assay: modulation of C. elegans fzo-1 (AID 1259413; call rule not given here;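 also: fzo-1 mutant C. elegans worms in liquid wells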)
# Conditions: C. elegans fzo-1 modulator screen, mean read-out; stronger effect = higher value
row,Compound,mean signal
1,COC(=O)[C@H](c1ccccc1Cl)N1CCc2sccc2C1,252 (inactive)
2,COc1ccc(/C=C/C(=O)Nc2ccccc2C(=O)O)cc1OC,225 (inactive)
3,CC1=C(/C=C/C(C)=C/C=C/C(C)=C\C(=O)O)C(C)(C)CCC1,236 (inactive)
4,Cc1cccc(C)c1NC(=O)C1CCCCN1C (configuration not stated),253 (inactive)
5,CN(C)c1nc(N(C)C)nc(N(C)C)n1,270 (inactive)
6,CC[C@H]1OC(=O)[C@H](C)[C@@H](O[C@H]2C[C@@](C)(OC)[C@@H](O)[C@H](C)O2)[C@H](C)[C@@H](O[C@@H]2O[C@H](C)C[C@H](N(C)C)[C@H]2O)[C@](C)(OC)C[C@@H](C)C(=O)[C@H](C)[C@@H](O)[C@]1(C)O,229 (inactive)
7,CNCCC(Oc1ccc(C(F)(F)F)cc1)c1ccccc1 (configuration not stated),190 (inactive)
8,CS(=O)(=O)c1ccc(C2=C(c3ccccc3)C(=O)OC2)cc1,215 (inactive)
9,Cc1occc(=O)c1O,263 (inactive)
10,Nc1ncnc2c1ncn2[C@@H]1O[C@H](CO)[C@@H](O)[C@@H]1O,237 (inactive)
11,CC(C)NCC(O)COc1ccc(CC(N)=O)cc1 (configuration not stated),244 (inactive)
12,C[N+]1(C)CCCC(OC(=O)C(O)(c2ccccc2)c2ccccc2)C1 (configuration not stated),266 (inactive)
13,CC(C)NCC(O)COc1cccc2ccccc12 (configuration not stated),249 (inactive)
14,CCc1ccc(CCOc2ccc(CC3SC(=O)NC3=O)cc2)nc1 (configuration not stated),259 (inactive)
15,CCCCC(=O)N(Cc1ccc(-c2ccccc2-c2nn[nH]n2)cc1)[C@H](C(=O)O)C(C)C,250 (inactive)
16,C[C@H]1COc2c(N3CCN(C)CC3)c(F)cc3c(=O)c(C(=O)O)cn1c23,274 (inactive)
17,O=[N+]([O-])c1cccc2cn[nH]c12,242 (inactive)
18,COc1ccc(-c2cc(=O)c3c(OC)c(OC)c(OC)c(OC)c3o2)cc1OC,277 (inactive)
19,CC(C(=O)O)c1ccc(-c2ccccc2)c(F)c1 (configuration not stated),239 (inactive)

# Assay: EMT-state selective cytotoxicity in co-culture – imaging, PC-3E GFP, TEM4-18 mCherry, primary screen (AID 1345086);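 also: cells exposed to compound for 72 h before imaging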;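 as to red/green cell ratio (normalised): normalised mesenchymal count divided by normalised epithelial count so high means epithelial killing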
# Conditions: PC-3E GFP / TEM4-18 mCherry co-culture, imaging cell counts; at 1 µM; actives lie on both sides; counts scaled to control wells, 1 = unselective
row,Compound,red/green cell ratio (normalised)
1,COC(=O)[C@H](c1ccccc1Cl)N1CCc2sccc2C1,1.19 (inactive)
2,COc1ccc(/C=C/C(=O)Nc2ccccc2C(=O)O)cc1OC,0.8 (inactive)
3,CC1=C(/C=C/C(C)=C/C=C/C(C)=C\C(=O)O)C(C)(C)CCC1,1.29 (inactive)
4,Cc1cccc(C)c1NC(=O)C1CCCCN1C (configuration not stated),1.21 (inactive)
5,CN(C)c1nc(N(C)C)nc(N(C)C)n1,1.11 (inactive)
6,CC[C@H]1OC(=O)[C@H](C)[C@@H](O[C@H]2C[C@@](C)(OC)[C@@H](O)[C@H](C)O2)[C@H](C)[C@@H](O[C@@H]2O[C@H](C)C[C@H](N(C)C)[C@H]2O)[C@](C)(OC)C[C@@H](C)C(=O)[C@H](C)[C@@H](O)[C@]1(C)O,0.75 (inactive)
7,CNCCC(Oc1ccc(C(F)(F)F)cc1)c1ccccc1 (configuration not stated),1 (inactive)
8,CS(=O)(=O)c1ccc(C2=C(c3ccccc3)C(=O)OC2)cc1,0.98 (inactive)
9,Cc1occc(=O)c1O,0.9 (inactive)
10,Nc1ncnc2c1ncn2[C@@H]1O[C@H](CO)[C@@H](O)[C@@H]1O,0.96 (inactive)
11,CC(C)NCC(O)COc1ccc(CC(N)=O)cc1 (configuration not stated),0.99 (inactive)
12,C[N+]1(C)CCCC(OC(=O)C(O)(c2ccccc2)c2ccccc2)C1 (configuration not stated),1.05 (inactive)
13,CC(C)NCC(O)COc1cccc2ccccc12 (configuration not stated),1.4 (inactive)
14,CCc1ccc(CCOc2ccc(CC3SC(=O)NC3=O)cc2)nc1 (configuration not stated),1.07 (inactive)
15,CCCCC(=O)N(Cc1ccc(-c2ccccc2-c2nn[nH]n2)cc1)[C@H](C(=O)O)C(C)C,1.14 (inactive)
16,C[C@H]1COc2c(N3CCN(C)CC3)c(F)cc3c(=O)c(C(=O)O)cn1c23,1.01 (inactive)
17,O=[N+]([O-])c1cccc2cn[nH]c12,0.79 (inactive)
18,COc1ccc(-c2cc(=O)c3c(OC)c(OC)c(OC)c(OC)c3o2)cc1OC,1.15 (inactive)
19,CC(C(=O)O)c1ccc(-c2ccccc2)c(F)c1 (configuration not stated),1.1 (inactive)

# Same assay, conditions: PC-3E GFP / TEM4-18 mCherry co-culture, imaging cell counts; measured here: epithelial PC-3E GFP cell survival; at 1 µM
row,Compound,normalised cell number
1,COC(=O)[C@H](c1ccccc1Cl)N1CCc2sccc2C1,1.15
2,COc1ccc(/C=C/C(=O)Nc2ccccc2C(=O)O)cc1OC,1.21
3,CC1=C(/C=C/C(C)=C/C=C/C(C)=C\C(=O)O)C(C)(C)CCC1,0.91
4,Cc1cccc(C)c1NC(=O)C1CCCCN1C (configuration not stated),1.19
5,CN(C)c1nc(N(C)C)nc(N(C)C)n1,0.98
6,CC[C@H]1OC(=O)[C@H](C)[C@@H](O[C@H]2C[C@@](C)(OC)[C@@H](O)[C@H](C)O2)[C@H](C)[C@@H](O[C@@H]2O[C@H](C)C[C@H](N(C)C)[C@H]2O)[C@](C)(OC)C[C@@H](C)C(=O)[C@H](C)[C@@H](O)[C@]1(C)O,1.39
7,CNCCC(Oc1ccc(C(F)(F)F)cc1)c1ccccc1 (configuration not stated),1.16
8,CS(=O)(=O)c1ccc(C2=C(c3ccccc3)C(=O)OC2)cc1,0.93
9,Cc1occc(=O)c1O,1.16
10,Nc1ncnc2c1ncn2[C@@H]1O[C@H](CO)[C@@H](O)[C@@H]1O,0.99
11,CC(C)NCC(O)COc1ccc(CC(N)=O)cc1 (configuration not stated),1.11
12,C[N+]1(C)CCCC(OC(=O)C(O)(c2ccccc2)c2ccccc2)C1 (configuration not stated),1.31
13,CC(C)NCC(O)COc1cccc2ccccc12 (configuration not stated),0.94
14,CCc1ccc(CCOc2ccc(CC3SC(=O)NC3=O)cc2)nc1 (configuration not stated),1.18
15,CCCCC(=O)N(Cc1ccc(-c2ccccc2-c2nn[nH]n2)cc1)[C@H](C(=O)O)C(C)C,1.14
16,C[C@H]1COc2c(N3CCN(C)CC3)c(F)cc3c(=O)c(C(=O)O)cn1c23,1.12
17,O=[N+]([O-])c1cccc2cn[nH]c12,1.44
18,COc1ccc(-c2cc(=O)c3c(OC)c(OC)c(OC)c(OC)c3o2)cc1OC,0.98
19,CC(C(=O)O)c1ccc(-c2ccccc2)c(F)c1 (configuration not stated),1.07
